# Bioassay records: PubChem, The Scripps Research Institute Molecular Screening Center
# The sample as a whole holds a higher share of hits than the screen did.
# TTR transcr act: TTR transcription activation, primary screen; SH-SY5Y TTR promoter Gaussia luciferase, luminescence; 100% = recombinant luciferase protein wells; activation, % at 16.7 µM; 92,000 tested, 1.3% active;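 active means activation above the mean of all tested compounds plus 3 SD, cut at about 9.5% in these data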;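 further: cells exposed to compounds for one day before reading; 0% = median of all test compound wells on the plate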
# TTR inh HuH7: counter-screen for TTR activators: TTR transcription inhibitors in HuH7 cells. shares compounds with TTR transcr act. HuH7 TTR promoter-Gaussia luciferase reporter, luminescence. inhibition, % at 16.7 µM. 1,100 tested, 4% active;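 active means average inhibition above the solvent-only control wells' mean plus 3 SD, cut at about 15% in these data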;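 further: 0% = cells with DMSO only and 100% = cells with inhibitor control FD; inhibitors lower well luminescence so higher value means more inhibition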
# TTR act confirm: confirmation of human transthyretin transcription activators | 1,100 tested, under 10 active | activation, % at 16.7 µM | shares compounds with TTR transcr act | AID 1117280 | SHSY5Y TTR promoter Gaussia luciferase, luminescence; 100% = purified Lucia enzyme wells, no cells;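 active means mean activation above a set limit taken from the earlier primary screen, cut at about 11% in these data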;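 further: 0% = DMSO-treated cells and 100% = recombinant Lucia luciferase without cells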
# An asterisk follows results filed as active.
SMILES,TTR transcr act,others
Cc1cc(C)c(N(CC(=O)NCc2ccccc2)C(=O)c2csnn2)c(C)c1,0,
CC(C)N(C[C@@H]1CSCCS(=O)(=O)N1)C(C)C,-1,
Cc1cc(C)c(C(=O)C[n+]2cccc(C(N)=O)c2)c(C)c1,14*,TTR inh HuH7=-9;TTR act confirm=0
O=C(Nc1ccc(OC(F)(F)F)cc1)Nc1c(-c2ccc(C(F)(F)F)cc2)nc2ncccn12,7,
COC(=O)CN(c1ccc(C(C)C)cc1)S(=O)(=O)c1c(C)[nH]c(=O)[nH]c1=O,3,
COc1cccc(/C=N/NC(=O)c2cc(C34CC5CC(CC(C5)C3)C4)[nH]n2)c1,17*,TTR inh HuH7=-12;TTR act confirm=0
CCCCCCCCN1C(=O)[C@@H](CC(=O)N2CCC(c3ccccc3)CC2)C[C@@]2(C(=O)OC)C1=C[C@H](COCc1ccccc1)O[C@@H]2C,4,
CN(CCOC(=O)c1cc2ccccc2o1)C1CN(Cc2cn(Cc3ccccc3Cl)nn2)S(=O)(=O)C1 (centres undefined),0,
Clc1ccc2c(c1)c1ccccc1n2CN1CCOCC1,22*,TTR inh HuH7=-8;TTR act confirm=0
CCOC(=O)c1cc(-c2ccccc2)n(CC(=O)NC(C)(C)C)c1C,1,
COc1ccc(Cn2ccc3ccc(-c4ccc5ccn(Cc6ccc(C#N)cc6)c5c4)cc32)cc1,5,
S=c1nc(-c2ccccc2)n(CCN2CCOCC2)c2c1CCCC2,-1,
O=C1CN(c2nc(-c3cccnc3)nc3scc(-c4ccccc4)c23)CCN1,13*,TTR inh HuH7=-5;TTR act confirm=-1
CCN1C(=O)[C@H]2[C@@H](c3ccc(OC)cc3)N[C@]3(CCCN(Cc4ccc(C(F)(F)F)cc4)C3=O)[C@H]2C1=O,0,
COc1ccc2c(c1)OCC(O)(c1ccccc1)C2=O (centres undefined),38*,TTR inh HuH7=-7;TTR act confirm=2
C=CCOC(=O)C(CO)NC(=O)CCCC(=O)O (centres undefined),2,
C[C@@H]1COc2cc(N3CCSCC3)ccc2S(=O)(=O)N1C,-1,
COc1ccc(/C=N/NC(=O)c2cc(C34CC5CC(CC(C5)C3)C4)[nH]n2)cc1OC,5,
C#CCNC(=O)C[C@H]1C[C@@]2(C(=O)OC)C(=C[C@H](C(C)(C)C)O[C@@H]2C)N(Cc2ccc(Cl)cc2Cl)C1=O,-1,
CC(C)Cn1c(=O)cc(N2CCN(c3cccc(C(F)(F)F)c3)CC2)[nH]c1=O,2,
COc1ccccc1C(=O)C1CCCN(C(=O)c2ccc3c(c2)OCCO3)C1 (centres undefined),1,
CC(C)(N[C@@H](Cc1ccccc1)C(=O)NCCCc1ccccc1)C(=O)NCc1ccccc1,1,
O=C(c1ccco1)N1CCN(C(=O)C2CC2)CC1,-1,
Cc1ccc(C(=O)NCCCc2ccccc2)s1,67*,TTR inh HuH7=-7;TTR act confirm=1
CCOc1ccccc1N1CCN(C(=S)NC(=O)C23CC4CC(CC(C4)C2)C3)CC1,9.7*,TTR inh HuH7=-22;TTR act confirm=0
SMILES,TTR transcr act,others
CC(C)(C)OC(=O)NCc1cc2c(cc1/C=C/S(=O)(=O)NC1CCCC1)OCO2,2,
Cc1nc(N2CCN(C(=O)C3CC3)CC2)c2c3c(sc2n1)CC(C)CC3 (centres undefined),0,
COC(=O)[C@@H]1C[C@H]1[C@@H](NS(=O)(=O)c1ccccc1)c1ccccc1,10*,TTR inh HuH7=-17;TTR act confirm=-1
C=C(Cl)COc1cc(C)cc2oc(=O)cc(CC)c12,-3,
COc1ccc(NC(=O)c2cc(C)on2)cc1OC,5,
COc1ccc(/C(N)=N/OC(=O)COc2ccccc2Cl)cc1,0,
O=C(NC1CCCC1)C1c2ccccc2C(=O)N1CCCN1CCOCC1 (centres undefined),1,
CCCCCCCCN1C(=O)[C@@H](CC(=O)N2CCCCC2)C[C@@]2(C(=O)OC)C1=C[C@H](COCc1ccccc1)O[C@@H]2C,0,
CC1CCN(c2c(NCC3CCC(C(=O)NCc4ccccc4)CC3)c(=O)c2=O)CC1 (centres undefined),-1,
Cc1cc(C)c(NC(=O)CSc2cccc[n+]2[O-])c(C)c1,1,
CCC(CC)n1c(C)cc(=O)n1C(CC)CC,0,
C[C@@H]1CCN(C2CC2)S(=O)(=O)c2c(cccc2N2CC[C@H](N(C)C)C2)O1,1,
COc1ccccc1C(=O)n1ccc2ccc(-c3ccc4ccn(Cc5ccccc5)c4c3)cc21,0,
Cc1ccc(S(=O)(=O)N2OC(c3ccccc3)C[C@H]2CC=C(c2ccccc2)c2ccccc2)cc1 (some centres undefined),-1,
Cc1ccc(C)c(S(=O)(=O)Nc2nc(C)c(C(=O)Nc3ccccc3)s2)c1,1,
Cc1ccc(S(=O)(=O)N2c3ccccc3C[C@H]2CCC(=O)c2ccccc2)cc1,-2,
COC(=O)[C@]12C[C@H](CC(=O)N3CCN(C(=O)C4CC4)CC3)C(=O)N(CCc3ccc(OC)c(OC)c3)C1=C[C@H](C(C)C)O[C@@H]2C1CC1,6,
CCc1ccccc1-c1cc(C(C)=O)c2n(c1=O)CCC2,3,
CCn1c(COc2cccc(C)c2)nnc1SCC(=O)N1CCCC1,3,
C[C@H]1[C@@H](OC(=O)Nc2ccc(Cl)cc2)CC[C@@]23CCCN2C(=O)CCC[C@@H]13,-1,
Cc1[nH]c2ccccc2c1C(=O)CSc1nc2ncc(Cl)cc2[nH]1,-2,
C/C(=N\NC(=O)C(O)c1ccccc1)c1ccc(Cl)cc1 (centres undefined),23*,TTR inh HuH7=-11;TTR act confirm=0
O=C(Nc1cc(Cl)ccc1N1CCOCC1)c1ccc2c(c1)OCCO2,0,
Cc1cc(C)cc(-n2ncc3c2CCCC3NC(=O)c2cc(C)[nH]n2)c1 (centres undefined),-2,
CC(C)COc1ccc(CNC(=S)N/N=C/c2ccc([N+](=O)[O-])cc2)cc1,11*,TTR inh HuH7=7;TTR act confirm=-1
SMILES,TTR transcr act,others
O=C(NCCc1c[nH]c2ccccc12)OCc1cn(Cc2ccc(C(F)(F)F)cc2)nn1,-1,
C#CCCC(=O)Nc1sc2c(c1-c1nc3ccccc3s1)CCN(C(C)C)C2,0,
CCOC(=O)c1c(-c2ccc(F)cc2)csc1NC(=O)CCN1CCOCC1,2,
CC(C)(C)S(=O)N1Cc2ccc(CO)cc2[C@H]1CCO (some centres undefined),3,
CC(C)n1nnnc1C1c2ccccc2OCC(=O)N1Cc1cccc(C(F)(F)F)c1 (centres undefined),-1,
O=C(Nc1ccc(N2C(=O)CC(c3ccccc3)C2=O)c(Cl)c1)c1ccccn1 (centres undefined),38*,TTR inh HuH7=-4;TTR act confirm=1
O=C(Nc1cccc(Br)c1)OC1CC2CC1[C@H]1CCCCN1C2 (some centres undefined),0,
O=C(CC1OC(=O)c2ccccc21)NNC(=O)c1ccc(F)cc1 (centres undefined),0,
Fc1ccc(Cn2cc(C(=S)N3CCOCC3)c3ccccc32)cc1,-2,
O=C(O)c1ccc(COc2ccccc2/C=C2\NC(=O)N(Cc3ccc(F)cc3)C2=O)cc1,9,
C[C@H]1CCCN1c1ccc2c(c1)OCCCN(C1CC1)S2(=O)=O,0,
CC(=O)Nc1nc(COc2ccccc2)cs1,-1,
C[C@H]1[C@@H](c2ccccc2)OC(O)([C@H](Cc2ccccc2)NC(=O)OC(C)(C)C)CN1C (some centres undefined),1,
Cc1nn(C)c(C)c1/C=N/NC(=O)c1csc2ccccc12,-2,
CCCCNC(=O)C[C@H]1C[C@@]2(C(=O)OCC)CCCC3=C2N(CCC3)C1=O,-1,
Cc1ccccc1NC(=O)OC1CC2CC1[C@H]1CCCCN1[C@H]2Cc1ccccc1 (some centres undefined),-2,
CCCCCCCCN1C(=O)[C@@H](CC(=O)NCCc2ccccc2OC)C[C@@]2(C(=O)OC)C1=C[C@H](C(C)C)O[C@@H]2C1CC1,0,
